The results in this text go back to PubChem BioAssay AID488913 (National Center for Advancing Translational Sciences (NCATS), 2010).

The structures appear in SMILES notation. Records with an inconclusive call do not appear. The source made the active and inactive calls. Calls come from the whole dose curve; as a rule, active = well fitted inhibition curve with a large enough effect; inconclusive = small, poorly fitted or top-dose-only effect, or effect the other way; inactive = no such curve, though single readings can be large or run the other way.

The test in a line: Confirmation Concentration-Response Assay for lipid storage modulators: for probe SAR. The settings on record: Drosophila S3 cells, BODIPY lipid droplet fluorescence, 18-24 h; series mostly up to 46.1 µM; activity change, negative = lipid storage inhibition: at the top concentration. Summed up: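 Cells (5,000/well) received compound plus 1 µL of 400 µM oleic acid and were incubated 18–24 h at 24 °C. Lipid droplets were stained with BODIPY 493/503 and cells counted with CellTracker Red by laser-scanning cytometry. Percent activity was relative to 20 µM Triacsin C (100% inhibition).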
In the case of `CCOC(=O)C1CCN(C(=O)C2(NC(=O)NCc3ccccc3)CCCCC2)CC1`, the Potency is 4.45 µM (active).

As for `COc1ccc(CCNC(=O)c2cc3sccc3n2Cc2ccc(F)cc2)cc1OC`, the Potency was 0.499 µM (active).

With `CCOc1ccc(CCNC(=O)c2cc3sc(Cl)cc3n2CC)cc1OCC`, the Potency was 2.23 µM (active).

Take `CC1(C)CCC(c2ccc(Cl)cc2)=C(CN2CCN(c3ccc(C(=O)NS(=O)(=O)c4ccc(N[C@H](CCN5CCOCC5)CSc5ccccc5)c(S(=O)(=O)C(F)(F)F)c4)cc3)CC2)C1`: the Potency is 0.996 µM (active).

As to `CCOc1ccc(CCNC(=O)C2COc3ccccc3O2)cc1OCC` (stereo not drawn), the Potency is 11.2 µM (active).

For `O=C(NC1CCCc2c1cnn2-c1ccccc1F)c1cccc2nccnc12` (stereo not drawn), the Potency is 2.74 µM (active).

For the compound `O=C(NCCc1ccc2c(c1)OCO2)c1cc2sccc2n1Cc1ccccc1`, the “activity change, negative = lipid storage inhibition” value was -25.5% (inactive).

On to `Cc1ccc(C)c(-c2csc(NC(=O)CSc3nnc(Nc4ccc(OC(F)(F)F)cc4)s3)n2)c1`, for which the “activity change, negative = lipid storage inhibition” value was 6.55% (inactive).

Regarding `O=C(NC1CCCc2c1cnn2-c1ccc(F)cc1F)c1cnsn1` (stereo not drawn), the Potency was 0.499 µM (active).

For `CCOc1ccc(CCNC(=O)CN(C)C)cc1OCC`, the “activity change, negative = lipid storage inhibition” value is 29.5% (inactive).

As to `CCOc1ccc(CCNC(=O)c2cc3ccccc3n2C)cc1OCC`, the Potency was 7.91 µM (active).

On to `O=C(NC1CCCc2c1cnn2-c1ccc(F)cc1F)c1c(F)cccc1Cl` (stereo not drawn), for which the Potency was 3.53 µM (active).

As to `CCOc1ccc(CCNC(=O)c2cc3sccc3[nH]2)cc1OCC`, the Potency is 7.91 µM (active).

As to `CCOc1ccc(CCNC(=O)c2cc3sccc3n2Cc2ccccc2)cc1OCC`, the Potency is 0.0353 µM (active).

On to `CCOc1ccc(CCNC(=O)c2cc3sccc3n2C)cc1OCC`, for which the Potency was 0.499 µM (active).

`O=C(NC1CCCc2c1cnn2-c1ccccc1F)c1ccc2ncccc2c1` (stereo not drawn): the Potency was 2.23 µM (active).

In the case of `O=C(NC1CCCc2c1cnn2-c1cc(F)cc(F)c1)c1cccc2nccnc12` (stereo not drawn), the Potency is 3.45 µM (active).

`Cc1nc(SC(C)C(=O)Nc2nc(-c3ccccc3)cs2)n(CC2CCCO2)c1C` (stereo not drawn): the Potency was 4.45 µM (active).

As for `O=C(NC1CCCc2c1cnn2-c1ccc(F)cc1F)c1ccncc1` (stereo not drawn), the Potency was 9.96 µM (active).

For the compound `COc1ccc(CCNC(=O)c2cc3sc(C)cc3n2C)cc1OC`, the Potency is 2.81 µM (active).

Regarding `O=C(NC1CCCc2c1cnn2-c1ccc(F)cc1F)c1cccs1` (stereo not drawn), the Potency is 0.0177 µM (active).

On to `O=C(NC1CCCc2c1cnn2-c1ccc(F)cc1F)c1ccsc1` (stereo not drawn), for which the Potency is 0.0315 µM (active).

For `COc1ccc(-c2csc(NC(=O)CSc3nnc(NC4CC4)s3)n2)cc1OC`, the “activity change, negative = lipid storage inhibition” value is -5.24% (inactive).
